# Values joined by “and” are separate entries in the source; they are usually repeats but may differ in a detail not shown here. Equal entries are not always repeated. Records with an inconclusive call do not appear.
# Experiment: qHTS Assay for Lipid Storage Modulators (AID 1519)
# Conditions: Drosophila S3 cells, BODIPY lipid droplet/cell ratio, laser cytometry; measured here: lipid channel max response; cells loaded with oleic acid
# Outline: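 Cells seeded at 5,000 per well were treated with compounds over a concentration series and loaded with oleic acid (400 uM, as added). Lipid droplet fluorescence (488 nm excitation, 500-530 nm channel) was read by laser-scanning cytometry and normalized to 20 uM Triacsin C.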
row,SMILES,max response
1,CC[N+](C)(CC)CCC[n+]1c(-c2ccccc2)c2cc(N)ccc2c2ccc(N)cc21,-3.68%
2,N[C@H](C(=O)O)c1ccc(C(=O)O)c(O)c1,-17.3%
3,O=C(O)Cc1cc2ccccc2nc1C(=O)O,0.785%
4,CC(N)=NCCC[C@H](N)C(=O)O,-3.8%
5,N[C@@H]1CCN(O)C1=O,25.6%
6,NC[C@](O)(CS(=O)(=O)O)c1ccc(Cl)cc1,9.5%
7,CO[C@@]12C[C@@H](COC(=O)c3cncc(Br)c3)CN(C)[C@H]1Cc1cn(C)c3cccc2c13,-4.61%
8,COc1ccccc1NC(=O)Nc1nc(-c2cccnc2)nc2ccccc12,-29%
9,CC(C)SC(=N)N,-3.81%
10,O=C(O)COc1ccc(OCCNC[C@@H](O)COc2ccccc2)cc1,11.4%
11,COC(=O)[C@@H]1[C@@H]2C[C@H]3c4[nH]c5ccccc5c4CCN3C[C@@H]2CC[C@@H]1O,-5.26% and -13% and 13.4%
12,N[C@H](Cc1cnc[nH]1)C(=O)O,-11.7%
13,N[C@H](CCC(=O)NCC(=O)O)C(=O)O,3.09%
14,CC1=C(\C=C/C(C)=C/C=C\C(C)=C\C(=O)O)C(C)(C)CCC1,-6.6% and 8.88%
15,CCC(=O)O[C@H](CC(=O)O)C[N+](C)(C)C,-5.22%
16,N[C@]1(C(=O)O)CCc2cc(C(=O)O)ccc21,23.6%
17,C[C@@](N)(C(=O)O)c1ccc(P(=O)(O)O)cc1,-4.21%
18,C[C@H](C[C@H](N)C(=O)O)C(=O)O,-13.5%
19,O=C(O)[C@H]1CCCNC1,-1.72%
20,O=C(O)[C@H]1CN(CCCP(=O)(O)O)CCN1,0.367% and -3.68%

row,SMILES,max response
1,NCCC(=O)O,-21.9%
2,CCN(Cc1ccncc1)C(=O)[C@@H](CO)c1ccccc1,-15.1%
3,N[C@@H](C(=O)O)c1ccc(P(=O)(O)O)cc1,7.2%
4,C[C@@](N)(C(=O)O)c1ccc(C(=O)O)cc1,-13.1% and 2.03%
5,N[C@H](C(=O)O)c1nn[nH]n1,-0.771%
6,N[C@H](C(=O)O)[C@@H]1C[C@@H]1C(=O)O,-19.5% and 5.06%
7,CNCC[C@H](Oc1ccccc1OC)c1ccccc1,-15.9%
8,C[C@H](N=C(NC#N)Nc1ccncc1)C(C)(C)C,-1.85%
9,CC[C@](N)(CCC(=O)O)C(=O)O,15.7%
10,CC(N)=NCCCC[C@H](N)C(=O)O,-10.8%
11,C[C@@H](CCc1ccc(O)cc1)NCCc1ccc(O)c(O)c1,2.79%
12,CC(C)[C@@H]1[C@H]2CC[C@H](C2)[C@H]1N,-17.5%
13,N[C@H](C(=O)O)c1ccc(C(=O)O)cc1,-7.12%
14,C[C@@H]1C[C@@H]2[C@H]3CCC4=CC(=O)C=C[C@]4(C)[C@]3(F)[C@@H](O)C[C@@]2(C)[C@@]1(O)C(=O)CO,2.65%
15,C=C[C@@]1(C)CC(=O)[C@@]2(O)[C@@]3(C)[C@@H](O)CCC(C)(C)[C@@H]3[C@H](O)[C@H](OC(C)=O)[C@@]2(C)O1,18.7%
16,N[C@H](CCC(=O)N[C@H](CSN=O)C(=O)NCC(=O)O)C(=O)O,16.6%
17,c1ccc2oc(C3=NCCN3)cc2c1,-18.7%
18,CC(C)(C)NC[C@H](O)COc1cccc2[nH]c(=O)[nH]c12,-5.55%
19,CCC(=O)N[C@@H]1Cc2ccccc2[C@@H](c2ccccc2)C1,28.8%
20,S=C(S)O[C@@H]1C[C@@H]2C[C@H]1[C@@H]1CCC[C@H]21,9.53%

# Source: PubChem BioAssay (NCATS)
